High-throughput results: PubChem, National Center for Advancing Translational Sciences (NCATS)
S16 viability = Cell viability qHTS assay in S16 Pmp22-F2sN cells | 43,000 tested, 0.48% active | AID 1508642, 2021 | S16 Pmp22-F2sN Schwann cells viability, CellTiter-Glo, 24 h | Potency, µM (doses to about 57.5 µM), for inactives: top-dose activity change, negative = cytotoxicity, most hits filed as cytotoxic; further: potency means the concentration at half of the fitted maximal effect; on the % scale 0 is the no-effect control and ±100 the full control effect; nearly all actives have a fitted effect of over 65% in size
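S16 Pmp22-F2sN Schwann cells (500-1,000/well) in phenol-red-free DMEM with 10% FBS received 23 nL compound by pin tool for 24 h at 37 °C. Viability was then read as CellTiter-Glo luminescence after 15 min at room temperature.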
HTT-AS act = Primary qHTS for Identification of Small Molecule Activators of Huntingtin-Antisense Promoter Activity. HEK293 HTT-AS promoter firefly luciferase reporter, 24 h; response scale: percent change from vehicle, -100% = no light. Potency, µM (highest dose often 57.5 µM), without a hit: at the top dose activity change, positive = activation, most hits filed as activators. 48,000 tested, 0.24% active. AID 1508624, 2021; further: potency means the concentration at half of the fitted maximal effect; nearly all actives have a fitted effect of over 55% in size
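Firefly luciferase readout (Dual-Glo, 10 min RT) after 24 h, 37 °C compound exposure (final up to 57.5 uM) of HEK293 reporter cells cultured 24 h beforehand; PTC124 at 50 uM final as control inhibitor; activity scaled vehicle 0%, zero RLU -100%.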
HTT promoter inh = Primary qHTS for Identification of Small Molecule Inhibitors of Huntingtin Promoter Activity | HEK293 HTT promoter firefly luciferase reporter, 24 h | Potency, µM (top dose mostly 57.5 µM), inactives show top-dose activity change, negative = inhibition, usual class: inhibitors | 48,000 tested, 0.93% active | AID 1508623, 2021; further: potency means the concentration at half of the fitted maximal effect; nearly all actives have a fitted effect of over 50% in size
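HEK293 luciferase promoter-reporter cells (2,500/well) plated 24 h, then compounds added at up to 57.5 uM final for 24 h at 37 °C. Firefly luminescence by Dual-Glo, normalized to vehicle (0%) and zero RLU (-100%).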
SKOV3 invasion = Primary qHTS assay for Inhibitors of ovarian cancer metastasis using an organotypic tumor microenvironment (TME) model. AID 1963576, 2024. Potency, µM (doses to about 45.8 µM), without a hit: at the top dose activity change, negative = inhibition, actives largely listed as inhibitors. SKOV3ip1-GFP adhesion/invasion on 3D omental model, fluorescence. 46,000 tested, 0.1% active;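 further: potency means the concentration at half of the fitted maximal effect; plate controls were DMSO wells for no effect and tomatine positive control wells for full effect; nearly all actives have a fitted effect of over 65% in size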
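Primary human omental fibroblast/mesothelial 3D culture pre-formed 48 h. SKOV3ip1-GFP cells added with compounds (0.36-46 umol/L), incubated 2 h RT/16 h 37 C, fixed; GFP cells quantified at 488/509 nm.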
pS6 MEF inh = Acumen qHTS Assay for Inhibitors of the mTORC1 Signaling Pathway in MEF (Tsc2-/-, p53-/-) Cells: Sytravon; Potency, µM (highest dose often 38.3 µM), for inactives: top-dose activity change, negative = inhibition, usual class: inhibitors; Tsc2-/- p53-/- MEF, phospho-rpS6 immunofluorescence/PI, 24 h; AID 493208, 2011; 44,000 tested, 0.78% active;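 further: potency means the concentration at half of the fitted maximal effect; plate controls were DMSO for no effect and rapamycin for full effect; nearly all actives have a fitted effect of over 50% in size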
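Compounds act on Tsc2-/-, p53-/- fibroblasts carrying an empty vector for 24 h before fixation and dual staining for phospho-S6 and DNA (propidium iodide). Values are percentages of cells above a rapamycin-defined pS6/PI threshold.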
PMP22 txn = Cell-based coincidence reporter assay to measure PMP22 gene transcription in S16 Pmp22-F2sN cells - Primary screen | S16 Pmp22-F2sN Schwann cells (luciferase reporters placed in the Pmp22 gene), FLuc/NLuc coincidence luminescence, 24 h | Potency, µM (series often up to 57.5 µM), without a hit: at the top dose activity change, negative = inhibition, usual class: inhibitors | 43,000 tested, 2% active | AID 1508649, 2021; active means clear falling dose curves in both reporters; inconclusive means both reporters move, but less clearly or upward; inactive means either reporter flat; the % is the NLuc reporter signal; further: potency means the concentration at half of the fitted maximal effect; on the % scale 0 is the no-effect control and ±100 the full control effect
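Luminescent read-out of sequential FLuc and NLuc signals from a reporter embedded in the Pmp22 3' UTR of S16 Schwann cells, taken after 24 h compound exposure at 37C; compounds reducing both signals score as inhibitors of expression.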
NLuc saturating = Biochemical NLuc saturation counterscreen for small molecule modulators of PMP22 gene expression - Nano-Glo assay. shares compounds with PMP22 txn. Secreted NLuc enzyme (filtered S16 cell medium), Nano-Glo luminescence. Potency, µM (titrated, usually from 57.5 µM), inactives show top-dose activity change, negative = inhibition, usual class: inhibitors. 690 tested, 4% active. AID 1508638, 2021; further: potency means the concentration at half of the fitted maximal effect; on the % scale 0 is the no-effect control and ±100 the full control effect
NLuc Km counter = Biochemical coelenterazine-based NLuc counterscreen for small molecule modulators of PMP22 gene expression - Km assay | AID 1508639, 2021 | 690 tested, 5% active | shares compounds with PMP22 txn | Potency, µM (doses to about 57.5 µM), for the others: at the top dose activity change, negative = inhibition, actives largely listed as inhibitors | secreted NLuc enzyme, coelenterazine luminescence, Km conditions; further: potency means the concentration at half of the fitted maximal effect; on the % scale 0 is the no-effect control and ±100 the full control effect
FLuc ctr PMP22 = Biochemical FLuc counterscreen for small molecule modulators of PMP22 gene expression; purified P. pyralis FLuc, luminescence, 10 min; 690 tested, under 10 active; Potency, µM (highest dose often 57.5 µM), without a hit: top-dose activity, negative = inhibition, most hits filed as inhibitors; shares compounds with PMP22 txn; further: % of control where 0% means no effect
Target sequence (P08659 whole entry, looked up): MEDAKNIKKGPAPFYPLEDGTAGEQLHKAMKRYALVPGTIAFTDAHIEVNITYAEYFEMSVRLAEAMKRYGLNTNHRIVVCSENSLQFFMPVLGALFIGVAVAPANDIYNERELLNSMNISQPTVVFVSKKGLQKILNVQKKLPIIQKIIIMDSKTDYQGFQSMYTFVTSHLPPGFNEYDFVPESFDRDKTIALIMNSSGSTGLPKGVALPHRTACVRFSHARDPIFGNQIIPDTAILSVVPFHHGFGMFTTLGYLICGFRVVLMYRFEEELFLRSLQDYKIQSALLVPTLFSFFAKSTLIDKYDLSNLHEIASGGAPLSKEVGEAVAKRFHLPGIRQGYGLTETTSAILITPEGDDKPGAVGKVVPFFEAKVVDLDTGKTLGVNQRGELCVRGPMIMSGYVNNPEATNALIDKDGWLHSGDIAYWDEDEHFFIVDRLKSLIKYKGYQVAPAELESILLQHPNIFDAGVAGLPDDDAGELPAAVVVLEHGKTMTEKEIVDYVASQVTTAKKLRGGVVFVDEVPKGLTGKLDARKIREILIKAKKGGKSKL
S16 F2sN tox cnf = Cell viability qHTS assay in S16 Pmp22-F2sN cells - Confirmatory screen | shares compounds with PMP22 txn | S16 Schwann cells viability, CellTiter-Glo ATP luminescence, 24 h | Potency, µM (series often up to 57.5 µM), inactives show at the top dose activity change, negative = viability loss, hits mostly cytotoxic | 690 tested, 7% active; further: potency means the concentration at half of the fitted maximal effect; on the % scale 0 is the no-effect control and ±100 the full control effect
PMP22 txn conf = Cell-based coincidence reporter assay to measure PMP22 gene transcription in S16 Pmp22-F2sN cells - Confirmatory screen. AID 1508646, 2021. 690 tested, 22% active. Potency, µM (top dose mostly 57.5 µM), inactives show at the highest dose activity change, negative = inhibition, actives largely listed as inhibitors. shares compounds with PMP22 txn. S16 Schwann cells Pmp22-F2sN, dual luciferase, 24 h; active means clear falling dose curves in both reporters; inconclusive means both reporters move, but less clearly or upward; inactive means either reporter flat; the % is the FLuc reporter signal; further: potency means the concentration at half of the fitted maximal effect
Active calls of the source: *; i = inactive; ? = inconclusive; . = no result shown; [ ] = dose if it differs, or a comment. This is a sample that favours compounds with a hit; in the whole collection about 3.6% have one here. Unless noted, the call rests on the fitted dose curve; in most records, active means well fitted curve in the direction sought with a large enough effect; inconclusive means small, poorly fitted or top-dose-only effect, or another doubt; inactive means no such curve, though single readings can be large; an effect the other way counts as inactive or inconclusive.

SMILES	S16 viability	HTT-AS act	HTT promoter inh	SKOV3 invasion	pS6 MEF inh	PMP22 txn	NLuc saturating	NLuc Km counter	FLuc ctr PMP22	S16 F2sN tox cnf	PMP22 txn conf
CO[C@H]1C(=O)[C@]2(C)[C@@H](OC)C[C@H]3OC[C@@]3(OC(C)=O)[C@H]2[C@H](OC(=O)c2ccccc2)[C@]2(O)C[C@H](OC(=O)[C@H](O)[C@@H](NC(=O)OC(C)(C)C)c3ccccc3)C(C)=C1C2(C)C	.	-34%	-16%	8%	.	.	.	.	.	.	.
CCC(=O)N1c2ccccc2C(C)(c2ccccc2)CC1(C)C (centres undefined)	-1%	-4%	10%	16%	-7%	-3%	.	.	.	.	.
CCc1ccc(CNC(=O)CSc2c3c(nc4ccc(Cl)cc24)CCCC3)cc1	-1%	-9%	-18%	-6%	0%	6.2µM*	-8%	?	5%	4%	?
Cc1c(C(=O)Nc2ccc(N3C[C@@H](C)O[C@@H](C)C3)nc2)cccc1-c1ccc(OC(F)(F)F)cc1	.	4%	6%	27%	.	.	.	.	.	.	.
O=c1c(-c2ccc(O)cc2)coc2cc(O)ccc12	.	?	0%	3%	.	.	.	.	.	.	.
Cc1cccc(C)c1Nc1c(-c2ccsc2)nc2ccccn12	?	-34%	?	-7%	-12%	9.5µM*	?	22µM*	2%	1%	?
CN(C)CCOc1cc(-c2cn[nH]c2)ccc1NC(=O)C1COc2ccccc2O1 (centres undefined)	.	-42%	-19%	17%	.	.	.	.	.	.	.
CC(CC1c2ccccc2CCc2ccccc21)CN(C)C (centres undefined)	.	-11%	-8%	.	.	.	.	.	.	.	.
O=C(CCn1cnnn1)Nc1cc(C(F)(F)F)cc(C(F)(F)F)c1	-5%	-36%	-27%	i	-5%	3.9µM*	-10%	3%	-10%	1%	?
O=C(NCc1ccc(Cl)cc1)C(=O)Nc1cccc(Br)c1	-17%	-19%	-14%[11.5 µM]	i	-4%	16µM*	-7%	0%	4%	?	?
CCOc1ccc(C(=O)Nc2ccc3nc(SCc4ccccc4)sc3c2)cc1	9%	-18%	-20%	10%	-13%	8.9µM*	-7%	2%	3%	?	18µM*
CCc1nnc(SCC(=O)N(C)c2ccccc2)c2cc3sccc3n12	?	-27%	2%	-8%	1%	13µM*	?	?	-12%	-13%	?
COC(=O)c1ccc2c(C(=Nc3ccc(N(C)C(=O)CN4CCN(C)CC4)cc3)c3ccccc3)c(O)[nH]c2c1	.	-24%	?	-3%	.	.	.	.	.	.	.
N#Cc1ccc(Oc2ccc3c(c2)COB3O)cc1	.	0%	-1%	-5%	.	.	.	.	.	.	.
CSc1ccc(C(=O)Nc2ccc(-c3nc4ccccc4s3)c(O)c2)cc1	1%	-14%	-3%	-18%	0%	-33%	.	.	.	.	.
COc1ccc(C(C)=O)cc1CSc1nc(Nc2ccc(F)c(F)c2)c2ccccc2n1	-17%	-40%	-25%	0%	-1%	18µM*	?	?	-1%	0%	?
CC(C)OCCCNC(=O)CSc1c2c(nc3ccc(Cl)cc13)CCCC2	?	-85%	?	?	-10%	12µM*	-10%	5%	2%	?	19µM*
COc1cc(OC)cc(C(=O)Nc2ccc3nc4c(c(Nc5ccc(OC)c(OC)c5)c3c2)CCCC4)c1	?	-63%	?	?	0%	?	.	.	.	.	.
COc1ccc(Cl)cc1NC(=O)CSC1=Nc2ccccc2C2=NC(CCC(=O)NCc3ccco3)C(=O)N12 (centres undefined)	?	-16%	-11%	3%	-7%	20µM*	?	?	-7%	-18%	?
C=CC(=O)Nc1cccc(Nc2nc(NC3CCC(N(C)C)CC3)nc3c2ncn3C(C)C)c1 (centres undefined)	.	-42%	-38%	?	.	.	.	.	.	.	.
Cc1ccc(-c2csc(-c3cc4c([nH]c3=O)CC(c3ccccc3)CC4=O)n2)cc1 (centres undefined)	-18%	-39%	?	7%	?	6.3µM*	-16%	-5%	8%	?	-32%
CC(C)Oc1ccc(C(=O)N[C@H](CNC(=O)CN(C)C)Cc2ccc(-c3cn4cccc([C@H](C)O)c4n3)cc2)cc1Cl	.	-32%	-19%	-13%	.	.	.	.	.	.	.
